Results published in the supplement of paper PMC10849652.
About 8,800 targets were measured; listed, in parts, are those with a hit and a random draw of the rest. About 0.5% of all pairs of compound and target were hits.

Compound: C#Cc1cccc(Nc2ncnc3cc(OCCOC)c(OCCOC)cc23)c1 [erlotinib]
Experiment: log2 fold change, soluble protein after heating vs DMSO (PISA); higher = thermal stabilisation; K562 lysate, 10 uM; active = over 0.2 and 3.5 SD of the protein, either way, in both replicates (recomputed)
Outline: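 A 30 min treatment with 10 μM compound was applied to crude K562 extract at 1 mg/mL protein in PBS pH 7.4 with 1 mM MgCl2. Heating for 3 min spanned 48°C-58°C, after which aliquots were pooled, adjusted to 0.5% NP-40 at 4°C and spun at 21,000xg for 90 min. TMTpro 16plex LC-MS/MS of the supernatant, with channel sums equalised, gave values recorded as log-two fold change in thermal stability against solvent controls, from duplicates.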

Sequence of UniProt Q9GZY8 (Q9GZY8 whole entry, looked up): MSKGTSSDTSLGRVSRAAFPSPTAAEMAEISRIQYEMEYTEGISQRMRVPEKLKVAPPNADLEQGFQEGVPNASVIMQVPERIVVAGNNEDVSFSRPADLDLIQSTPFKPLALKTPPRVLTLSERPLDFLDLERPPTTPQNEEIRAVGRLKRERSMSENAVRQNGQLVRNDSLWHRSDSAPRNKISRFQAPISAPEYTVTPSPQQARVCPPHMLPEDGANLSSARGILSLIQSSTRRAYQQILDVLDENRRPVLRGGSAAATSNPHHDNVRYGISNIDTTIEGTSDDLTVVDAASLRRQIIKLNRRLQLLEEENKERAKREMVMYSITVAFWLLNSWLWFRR
Sequence of UniProt Q8IWC1 (Q8IWC1 whole entry, looked up): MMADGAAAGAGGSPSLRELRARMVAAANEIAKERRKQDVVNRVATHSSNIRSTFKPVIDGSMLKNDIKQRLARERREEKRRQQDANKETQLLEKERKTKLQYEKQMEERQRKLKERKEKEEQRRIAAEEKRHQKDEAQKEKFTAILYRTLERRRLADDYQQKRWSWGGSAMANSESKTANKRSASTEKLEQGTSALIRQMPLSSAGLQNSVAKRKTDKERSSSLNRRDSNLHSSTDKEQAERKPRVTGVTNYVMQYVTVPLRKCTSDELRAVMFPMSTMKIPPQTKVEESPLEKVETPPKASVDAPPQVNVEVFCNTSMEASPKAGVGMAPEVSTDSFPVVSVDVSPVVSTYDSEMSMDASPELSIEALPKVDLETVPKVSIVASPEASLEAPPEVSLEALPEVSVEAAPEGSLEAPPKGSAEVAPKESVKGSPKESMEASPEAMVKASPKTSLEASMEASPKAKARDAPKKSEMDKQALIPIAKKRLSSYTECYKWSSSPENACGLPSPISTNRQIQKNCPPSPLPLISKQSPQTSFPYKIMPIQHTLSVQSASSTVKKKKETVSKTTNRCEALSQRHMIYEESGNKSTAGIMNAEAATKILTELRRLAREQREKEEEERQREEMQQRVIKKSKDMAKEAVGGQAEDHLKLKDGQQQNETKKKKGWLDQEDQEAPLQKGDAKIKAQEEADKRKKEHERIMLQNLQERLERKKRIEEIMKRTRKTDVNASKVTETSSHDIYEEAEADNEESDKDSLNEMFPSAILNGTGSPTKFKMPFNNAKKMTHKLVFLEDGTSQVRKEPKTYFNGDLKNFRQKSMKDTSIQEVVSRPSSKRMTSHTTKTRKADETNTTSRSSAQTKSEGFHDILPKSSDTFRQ
Sequence of UniProt Q8NG31 (Q8NG31 whole entry, looked up): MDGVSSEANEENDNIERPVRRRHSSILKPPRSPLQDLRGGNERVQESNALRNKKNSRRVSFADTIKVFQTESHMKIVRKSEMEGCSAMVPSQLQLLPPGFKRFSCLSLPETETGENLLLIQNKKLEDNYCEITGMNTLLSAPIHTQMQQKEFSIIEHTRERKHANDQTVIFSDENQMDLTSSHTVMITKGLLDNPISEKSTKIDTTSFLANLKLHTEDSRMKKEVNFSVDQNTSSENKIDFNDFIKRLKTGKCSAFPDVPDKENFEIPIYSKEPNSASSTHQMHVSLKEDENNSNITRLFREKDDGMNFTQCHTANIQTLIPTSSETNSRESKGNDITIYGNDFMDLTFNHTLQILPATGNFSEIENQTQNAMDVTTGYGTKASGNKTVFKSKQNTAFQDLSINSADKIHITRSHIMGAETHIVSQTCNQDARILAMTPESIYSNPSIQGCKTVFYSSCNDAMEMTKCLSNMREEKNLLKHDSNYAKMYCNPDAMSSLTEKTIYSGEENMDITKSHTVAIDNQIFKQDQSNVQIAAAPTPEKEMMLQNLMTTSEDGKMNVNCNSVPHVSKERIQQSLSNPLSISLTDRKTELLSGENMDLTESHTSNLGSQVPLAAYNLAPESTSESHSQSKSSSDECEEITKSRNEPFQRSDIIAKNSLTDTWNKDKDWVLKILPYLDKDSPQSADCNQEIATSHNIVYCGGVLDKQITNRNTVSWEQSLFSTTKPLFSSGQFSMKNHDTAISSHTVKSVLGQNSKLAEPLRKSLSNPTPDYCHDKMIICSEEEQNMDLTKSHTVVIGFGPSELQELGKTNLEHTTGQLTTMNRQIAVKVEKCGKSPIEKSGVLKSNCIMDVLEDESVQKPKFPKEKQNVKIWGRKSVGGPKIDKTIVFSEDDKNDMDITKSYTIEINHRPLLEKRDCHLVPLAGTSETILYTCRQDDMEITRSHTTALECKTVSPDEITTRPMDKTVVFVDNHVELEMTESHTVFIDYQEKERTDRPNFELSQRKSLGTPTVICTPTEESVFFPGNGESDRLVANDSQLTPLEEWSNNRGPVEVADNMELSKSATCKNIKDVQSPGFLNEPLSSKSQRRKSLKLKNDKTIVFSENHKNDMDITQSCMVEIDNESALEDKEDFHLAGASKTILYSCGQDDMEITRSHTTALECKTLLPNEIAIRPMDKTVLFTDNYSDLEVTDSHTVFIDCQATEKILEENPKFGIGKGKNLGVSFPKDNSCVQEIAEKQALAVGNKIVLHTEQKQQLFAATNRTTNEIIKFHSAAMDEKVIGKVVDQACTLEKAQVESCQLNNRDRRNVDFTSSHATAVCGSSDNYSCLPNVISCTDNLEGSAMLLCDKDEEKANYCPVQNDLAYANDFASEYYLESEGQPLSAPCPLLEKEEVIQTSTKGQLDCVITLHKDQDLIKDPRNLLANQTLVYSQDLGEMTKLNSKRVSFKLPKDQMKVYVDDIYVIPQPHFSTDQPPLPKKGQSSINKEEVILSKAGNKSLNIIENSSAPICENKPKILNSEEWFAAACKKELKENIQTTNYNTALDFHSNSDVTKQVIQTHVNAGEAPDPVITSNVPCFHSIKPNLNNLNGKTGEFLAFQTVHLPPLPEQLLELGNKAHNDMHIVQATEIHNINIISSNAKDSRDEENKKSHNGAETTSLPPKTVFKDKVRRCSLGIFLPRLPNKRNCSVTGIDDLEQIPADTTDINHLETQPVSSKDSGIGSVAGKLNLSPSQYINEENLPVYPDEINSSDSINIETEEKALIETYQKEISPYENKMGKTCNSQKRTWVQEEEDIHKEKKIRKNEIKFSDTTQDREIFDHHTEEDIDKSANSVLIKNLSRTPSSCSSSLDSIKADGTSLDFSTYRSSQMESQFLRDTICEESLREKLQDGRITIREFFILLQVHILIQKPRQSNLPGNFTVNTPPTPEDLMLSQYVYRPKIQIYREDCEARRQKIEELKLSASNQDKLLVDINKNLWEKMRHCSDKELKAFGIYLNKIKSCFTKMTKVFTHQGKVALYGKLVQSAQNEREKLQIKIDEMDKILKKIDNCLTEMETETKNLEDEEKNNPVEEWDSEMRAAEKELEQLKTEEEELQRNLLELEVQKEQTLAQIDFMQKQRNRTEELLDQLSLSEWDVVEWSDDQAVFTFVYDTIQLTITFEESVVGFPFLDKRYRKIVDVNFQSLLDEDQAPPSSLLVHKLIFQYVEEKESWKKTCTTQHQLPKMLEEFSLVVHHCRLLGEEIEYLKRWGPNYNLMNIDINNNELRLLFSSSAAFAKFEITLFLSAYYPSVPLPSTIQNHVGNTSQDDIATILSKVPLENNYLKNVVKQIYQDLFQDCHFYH
Sequence of UniProt P48449 (P48449 whole entry, looked up): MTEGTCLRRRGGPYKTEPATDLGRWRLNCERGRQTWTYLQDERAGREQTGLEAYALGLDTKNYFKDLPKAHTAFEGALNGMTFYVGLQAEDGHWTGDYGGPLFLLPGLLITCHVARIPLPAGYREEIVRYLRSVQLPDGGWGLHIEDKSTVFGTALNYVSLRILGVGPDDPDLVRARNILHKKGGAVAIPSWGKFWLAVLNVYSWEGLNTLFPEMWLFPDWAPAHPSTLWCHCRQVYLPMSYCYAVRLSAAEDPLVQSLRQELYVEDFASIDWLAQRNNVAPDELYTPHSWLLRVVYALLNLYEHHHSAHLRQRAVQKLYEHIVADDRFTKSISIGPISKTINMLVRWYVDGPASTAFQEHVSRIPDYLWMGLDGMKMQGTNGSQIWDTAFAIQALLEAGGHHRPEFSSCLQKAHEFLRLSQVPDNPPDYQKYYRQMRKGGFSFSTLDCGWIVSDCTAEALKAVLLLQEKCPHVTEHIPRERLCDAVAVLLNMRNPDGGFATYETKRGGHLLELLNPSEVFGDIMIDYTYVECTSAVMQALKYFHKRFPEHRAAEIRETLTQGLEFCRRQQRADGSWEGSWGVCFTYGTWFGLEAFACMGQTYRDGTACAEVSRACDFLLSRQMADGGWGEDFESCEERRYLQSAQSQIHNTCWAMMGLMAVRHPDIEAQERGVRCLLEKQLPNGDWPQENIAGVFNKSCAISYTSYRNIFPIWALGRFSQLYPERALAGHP
Sequence of UniProt P45983 (P45983 whole entry, looked up): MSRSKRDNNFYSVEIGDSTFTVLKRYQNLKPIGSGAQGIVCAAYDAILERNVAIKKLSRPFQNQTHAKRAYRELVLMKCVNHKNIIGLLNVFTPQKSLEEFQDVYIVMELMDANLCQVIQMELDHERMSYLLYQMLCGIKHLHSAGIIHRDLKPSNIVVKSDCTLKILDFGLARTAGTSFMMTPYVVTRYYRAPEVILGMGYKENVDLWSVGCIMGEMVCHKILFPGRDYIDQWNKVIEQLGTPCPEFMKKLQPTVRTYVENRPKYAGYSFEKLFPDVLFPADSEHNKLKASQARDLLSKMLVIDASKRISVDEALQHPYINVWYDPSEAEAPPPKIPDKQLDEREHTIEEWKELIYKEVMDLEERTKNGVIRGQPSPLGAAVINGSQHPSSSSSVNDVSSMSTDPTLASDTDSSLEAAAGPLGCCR
Sequence of UniProt Q96G25 (Q96G25 whole entry, looked up): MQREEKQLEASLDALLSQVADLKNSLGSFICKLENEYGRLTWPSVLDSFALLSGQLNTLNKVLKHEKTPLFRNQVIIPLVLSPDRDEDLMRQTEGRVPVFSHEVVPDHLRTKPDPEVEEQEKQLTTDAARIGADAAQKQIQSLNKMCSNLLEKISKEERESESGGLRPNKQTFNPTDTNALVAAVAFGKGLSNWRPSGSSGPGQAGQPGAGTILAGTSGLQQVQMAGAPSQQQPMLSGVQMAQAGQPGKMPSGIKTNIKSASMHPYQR

log2 fold change, inactive:
MLST8 (UniProt Q9BVC4) 0.038
MIPEP (UniProt Q99797) -0.048
LSS (UniProt P48449) -0.023
LIG3 (UniProt P49916) -0.003
LSG1 (UniProt Q9H089) 0.044
MFF isoform 2 (UniProt Q9GZY8) 0.006
LIG4 (UniProt P49917) 0.107
MICU2 (UniProt Q8IYU8) 0.025
MAP7D3 (UniProt Q8IWC1) 0.069
LARS2 (UniProt Q15031) 0.027
LUC7L (UniProt Q9NQ29) -0.024
MED8 isoform 2 (UniProt Q96G25) 0.017
MAP4 (UniProt P27816) 0.001
MITD1 (UniProt Q8WV92) -0.016
MIF4GD isoform 3 (UniProt A9UHW6) -0.006
LRCH3 (UniProt Q96II8) 0.043
MLH1 (UniProt P40692) 0.018
MAP4 (UniProt E7EVA0) 0.056
MBOAT2 (UniProt Q6ZWT7) -0.003
LYSMD3 (UniProt Q7Z3D4) -0.067
KPNA4 (UniProt O00629) -0.015
LYN (UniProt P07948) 0.054
KPNA2 (UniProt P52292) 0.009
MICB, A0A140T979 0.022
KIF26A (UniProt Q9ULI4) 0.117
MORF4L1 isoform 2 (UniProt Q9UBU8) 0.028
LBR (UniProt Q14739) 0.03
MAP11 (UniProt Q8WVR3) 0.013
KNSTRN (UniProt Q9Y448) -0.007
KNL1 (UniProt Q8NG31) -0.005
MAST4 (UniProt O15021) -0.019
LTN1 isoform 3 (UniProt O94822) 0.028
MECR (UniProt Q9BV79) -0.019
MAP4K2 (UniProt Q12851) 0.001
MAPK8 isoform 3 (UniProt P45983) 0.026
MPZL1 (UniProt O95297) -0.057
MRPL28 (UniProt Q13084) -0.112
KRI1 (UniProt Q8N9T8) -0.017
MPP1 (UniProt Q00013) 0.014
